By AC50 is commonly meant the concentration at which the activity in the assay is half-maximal.

Active and inactive are the calls of the source. The calls were made as follows: active = hit-call score of the fitted dose curve at least 0.9, where 1 is the maximum; inactive = score below 0.9.

Read-out in the assay: Cytochrome P450 (CYP1A2), CYP1A2 (gene 1544)
Kind of assay: LTEA_HepaRG_CYP1A2: Life Technologies and Expression Analysis (LTEA) Assay for Cytochrome P450 (CYP1A2) using HepaRG (AID 2283479).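 As to AC50: TaqMan qRT-PCR transcript level normalized to ACTB GAPDH and POLR2A.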 Particulars: mRNA level, 48 h; actives raise or lower the signal. On the procedure:
LTEA_HepaRG is a cell based, multiplexed-readout assay that uses HepaRG, a human liver cell line, with measurements taken at 48 hours after chemical dosing on a 96-well plate.LTEA_HepaRG_CYP1A2 is one of 102 assay component(s) measured in the LTEA HepaRG cell culture assay. It is a marker of NR mediated metabolism.Data from the assay component LTEA_HepaRG_CYP1A2 was analyzed into 1 endpoint. This assay endpoint, LTEA_HepaRG_CYP1A2, was analyzed with bidirectional fitting relative to DMSO as the negative control and baseline of activity. Using a type of inducible reporter, measures of mRNA induction for gain or loss-of-signal activity can be used to understand regulation of transcription factor activity. To generalize the intended target to other relatable targets, this assay endpoint is annotated to the cyp intended target family, where the subfamily is xenobiotic metabolism.
A total of 1060 chemcials from the ToxCast library were tested in eight-point concentration-response experiments. Cell culture and cytotoxicity assays were conducted at Thermo Fisher Scientific's Custom Services facility (Madison, WI). A single lot of human HepaRG cells (Thermo Fisher Scientific, Frederick, MD) was used for the cell culture experiments. 96-well format collagen type I coated plates of human HepaRG cells were prepared using established methods. Briefly, cryopreserved HepaRG cells were thawed, plated at a density of approximately 100,000 cells/well in HepaRG Thaw, Plate, and General Purpose media (HPRG770, Thermo Fisher Scientific), and incubated for 48 hours. 0.5% DMSO was selected as vehicle control to balance the requisite need of DMSO in HepaRG cultures to maintain differentiation (for example, baseline metabolism, proportions of hepatocytes vs. cholangiocytes), while enabling further hepatic receptor pathway activation (for example, PXR and CAR) in response to chemical exposure. 48 hours after plating, the culture medium was replaced with HepaRG Serum-Free Incudtion Media. Cells were exposed to each test chemical in duplicate and maintained in CO2 incubators for another 48 hours. Chemical plates were thawed to room temperature and 200x concentrations of treatment groups were prepared. 8-point conentration-reponse curves were made with the highest exposure at 100 uM, followed by half-log dilutions, all in 0.5% DMSO. Each test plate contained variouse controls, induction positive controls (1mM phenobarbital), cytotoxicity positive controls ([…] aflatoxin B1), vehicle controls (0.5% DMSO), and total lysis controls (0.5% DMSO). Cell morphology images were taken using an Essen IncuCyte FLR automated microscope, with six 96-well plates imaged in about 24 minutes. Images were captured and exported and JPEG files. Spent culture media was transfered to black-well plates for the LDH assay, and remaining media was sorted at -80 C for later use. Cells were treated with RLT buffer and frozen until shipped for gene expression analysis. Total RNA was isolated from the cell suspension in 75 uL of Buffer RLT (Qiagen, Germantown, MD 20874) by Quintiles/Expression Analysis (Durham, NC) using a custom isolation procedure. Total RNA from each plate well was transferred to a preamplification plate. Fluidigm's 96.96 Dynamic ArrayTM (Fluidigm, Amsterdam, the Netherlands) technology was used for gene expression analyses by quantitative reverse transcription polymerase chain reaction (qRT-PCR, performed by Quintiles/Expression Analysis, Durham, NC)89. Standard TaqManTM Assays (Applied Biosystems/ThermoFisher Scientific, Foster City, CA) were used to assess the expression of 93 genes selected based on their selectivity and sensitivity to important hepatic receptors known to be modulated by environmental chemicals; importance in human hepatocyte functionality; and hepatotoxicity. […]
In the case of `CCCCCCCCCCCO`, the call was inactive. The same measure, in the same setting: next, `O=C(O)Cn1c(=O)n(Cc2ccc(Br)cc2F)c(=O)c2ccc(Cl)cc21`: “inactive”. As for `Cc1c2ccccc2c(C)c2c1ccc1ccccc12`, the AC50 is 85 µM (active).

In the case of `NC(=O)c1nc(-c2cccc(-c3cc(F)ccc3OCC(F)(F)C(F)(F)F)c2)n[nH]1`, the call was inactive. For `CCCCCCCCCCCCO`, the compound was classed as inactive. Consider `CCCCCCCCOC(=O)c1cc(O)c(O)c(O)c1`, for which the concentration at half-maximal activity (AC50) was 39.5 µM (active).

Consider `Clc1ccccc1C(c1ccccc1)(c1ccccc1)n1ccnc1`, for which the half-maximal activity concentration (AC50) was 7.26 µM (active). Take `CC[C@H](NC(=O)c1cc(F)ccc1NS(=O)(=O)c1cccc2cccnc12)c1ccccc1`: the half-maximal activity concentration (AC50) is 76 µM (active).

Regarding `O=CCCCC=O`, the compound was called inactive. Still for that read-out and setting: next, `Cc1ccc(C(C)C)cc1`: “inactive”.

Consider `CC(=O)N1CCN(c2ccc(OC[C@H]3CO[C@](Cn4ccnc4)(c4ccc(Cl)cc4Cl)O3)cc2)CC1`, for which the concentration at half-maximal activity (AC50) is 26 µM (active). As to `COc1cc(C(=O)NC2CCN(C)CC2)ccc1Nc1ncc2c(n1)N(C1CCCC1)CC(F)(F)C(=O)N2C`, the AC50 was 4.65 µM (active). Turning to `CC(C)(O)c1ccc(CNC(=O)c2cccnc2Oc2ccc3nonc3c2)cc1`, the AC50 is 50 µM (active).

Take `O=c1ccc2ccccc2o1`: the call was inactive. The same measure, in the same setting: next, `O=c1c(-c2ccc(O)cc2)coc2cc(O)cc(O)c12`: “inactive”.

With `Clc1cc(Cl)c2c(c1)N=C1CCCCCN1C2`, the half-maximal activity concentration (AC50) is 2.21 µM (active). On the same count and under the same terms, next, `O=C(Nc1ccc(Cl)cc1)Nc1ccc(Cl)c(Cl)c1`: 11.8 µM (active). On to `CC(C)(C)c1csc(-c2cc3cc(OCc4ccccc4CC(=O)O)ccc3o2)n1`, for which the compound was called inactive. In the case of `Cc1ncc(CO)c(CO)c1O`, the compound was called inactive. Take `O=C(O)c1ccccc1C(=O)OCc1ccccc1`: the call was inactive. For the compound `CO[C@H]1/C=C/O[C@@]2(C)Oc3c(C)c(O)c4c(O)c(c(/C=N/N5CCN(C)CC5)c(O)c4c3C2=O)NC(=O)/C(C)=C\C=C\[C@H](C)[C@H](O)[C@@H](C)[C@@H](O)[C@@H](C)[C@H](OC(C)=O)[C@@H]1C`, the half-maximal activity concentration (AC50) is 0.563 µM (active). The same measure, in the same setting: next, `Oc1ccc2ccccc2c1`: 78.1 µM (active). For the compound `CCCCOC(=O)c1ccc(O)cc1`, the result was inactive. As for `Oc1ccccc1`, the outcome was inactive.

Take `NCc1cccc(C2CCN(C(=O)c3ccc(C#Cc4ccccc4F)o3)CC2)c1`: the concentration at half-maximal activity (AC50) is 90 µM (active). Consider `CCCCCCCCOc1ccc(C(=O)c2ccccc2)c(O)c1`, for which the AC50 is 50 µM (active). With `CCCCOC(=O)CC(CC(=O)OCCCC)(OC(C)=O)C(=O)OCCCC`, the call was inactive.

Consider `CN(C)C(=O)C1(N2CCCCC2)CCN(CC[C@@]2(c3ccc(Cl)c(Cl)c3)CN(C(=O)c3ccccc3)CCO2)CC1`, for which the AC50 was 24.2 µM (active). With `Cc1cc2c(cc1C(F)(F)F)N(C(=O)Nc1ccc(Oc3cccnc3C)nc1)CC2`, the AC50 is 2.31 µM (active). The same measure, in the same setting: under `COc1cccc([C@H](O)C2CCN(CCc3ccc(F)cc3)CC2)c1OC` stands 58.9 µM (active). As for `CC1=CC(=O)/C(=C(/C)O)C(=O)O1`, the compound was classed as inactive. Consider `CCCCCCCC[Si](OCC)(OCC)OCC`, for which the outcome was inactive. Regarding `CCCCCc1ccc(N)cc1`, the AC50 was 30.3 µM (active). `COc1ccc2cc(S(=O)(=O)N[C@H](CC(=O)N[C@H](Cc3ccc(CN4[C@H](C)CCC[C@@H]4C)cc3)C(=O)N(C)C(C)C)c3ccc4c(c3)OCO4)ccc2c1`: the AC50 was 7.93 µM (active).

On to `CN1C(=O)N(c2ccccc2Br)Cc2cnc(Nc3ccc4c(c3)OCC(CO)O4)nc21` (stereo not given), for which the AC50 is 90.9 µM (active). With `Cc1occc1C(=O)Nc1ccc(C(=O)N2CCC(F)(F)/C(=C\C(=O)N3CCC(N4CCCCC4)CC3)c3ccccc32)cc1`, the half-maximal activity concentration (AC50) is 18.4 µM (active). Turning to `O=C=NCCCCCCN=C=O`, the call was inactive. With `O=C1c2ccccc2C(=O)N1CCc1noc(-c2ccc(CN3CCCCCC3)s2)n1`, the AC50 was 6.97 µM (active). Take `CCCOC(=O)c1cc(O)c(O)c(O)c1`: the call was inactive.

`c1ccc2ccccc2c1`: the result was inactive.

For the origin of these results see PubChem BioAssay (EPA / NIEHS).
